# CSC inhib = cancer stem cell inhibition; cancer stem cell-like cells viability, luminescence; inhibition, % at 7.5 µM; 1.1% of 300,000 active; AID 2717; in the data active = inhibition above about 75%; inconclusive = no clear call, values can overlap the other calls; tested in HMLE shEcad cells
# PP5 primary = inhibitors of human protein phosphatase 5 (PP5); purified PP5c, OMFP substrate fluorescence; 0.18% of 320,000 active; P53041; inhibition, % at 6.7 µM;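 active = inhibition above the campaign's mean inhibition across all tested compounds plus 3 SD, cut at about 9.5% in these data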
# Beta apoptosis = blocks beta cell apoptosis | protection from apoptosis, % (no concentration beside the values) | 0.8% of 300,000 active | INS-1E cytokine-induced death, ATP luminescence, 48 h; percent of positive-control rescue, neutral wells zero;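 active = Every replicate reaches about 75%, or at least half do and their mean reaches it too, limit read from the data; inconclusive = At least half of replicates reach the limit but their mean does not; inactive = Under half of replicates reach the limit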;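 also: higher means more ATP so stronger rescue from cytokine killing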
# Mdm2 MdmX PPI = disrupts the human Mdm2-MdmX interaction. AID 485346. inhibition, % at 8 µM. O15151+Q00987. 3% of 330,000 active. SaOS-2 split-luciferase Mdm2/MdmX complementation, luminescence;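 active = inhibition of at least 50% at 8 µM in the primary screen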
# Calb FLC = affects C. albicans growth with fluconazole; C. albicans CaCi-2 (fluconazole-resistant clinical isolate) + fluconazole, Alamar Blue growth, 48 h; growth inhibition, % (no concentration beside the values); 0.57% of 300,000 active; AID 1979;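 active = growth inhibition above about 58% in most replicates, limit read from the data, passing the limit was not always enough; inconclusive = exactly half the replicates above a set limit; inactive = most replicates below a set limit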;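 also: all wells also contain fluconazole at 8 µg/ml as a sub-toxic cotreatment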
# PP1 inh = PP1-alpha (human) inhibition in PP5 counter-screen; inhibition, % at 6.7 µM; AID 2235; 0.9% of 320,000 active; purified PP1alpha, OMFP fluorescence;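 active = inhibition above the mean inhibition of all tested compounds plus 3 SD, computed separately for each screening campaign, cut at about 15% in these data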
# Target sequence (P62136 whole entry, looked up): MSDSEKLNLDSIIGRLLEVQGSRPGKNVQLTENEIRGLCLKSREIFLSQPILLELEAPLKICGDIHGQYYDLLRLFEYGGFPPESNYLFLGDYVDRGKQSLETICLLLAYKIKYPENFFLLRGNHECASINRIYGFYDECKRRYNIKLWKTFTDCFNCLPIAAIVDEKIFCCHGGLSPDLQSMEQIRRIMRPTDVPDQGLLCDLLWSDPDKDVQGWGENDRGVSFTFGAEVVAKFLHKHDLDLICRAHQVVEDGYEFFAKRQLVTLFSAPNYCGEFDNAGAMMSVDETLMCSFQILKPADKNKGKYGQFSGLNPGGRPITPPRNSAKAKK
# Hits are given with their value; - = inactive; ? = inconclusive; . = not tested or not shown. The list is not random: actives were taken first. Their share in the collection is about 4.9%.
SMILES,CSC inhib,PP5 primary,Beta apoptosis,Mdm2 MdmX PPI,Calb FLC,PP1 inh
COC1=CC(=O)C(O)=C(CCCCCCC/C=C/CCCCCCCC2=C(O)C(=O)C=C(OC)C2=O)C1=O,-,-,-,-,81,-
c1ccc2c(c1)CC1(CCCC1)N=C2N1CCOCC1,-,-,-,-,-,-
O=c1nccc(N/N=C/c2ccccc2O)[nH]1,-,.,124.7,-,-,.
CCOc1ccc(N2C(N)=NC(N)=NC2(C)C)cc1,-,-,-,-,-,-
Cc1c(Cl)ccc(S(=O)(=O)Nc2cccnc2)c1Cl,-,-,-,-,77,-
C/C(=N\Nc1nc(C)cc(-c2ccccc2)n1)c1cccc(N)c1,-,-,89,-,-,-
COc1ccccc1CCC(=O)NNC(=O)c1ccc(Br)cc1,-,-,-,-,-,-
C/C(=N\Nc1nc(C)cc(-c2ccccc2)n1)c1ccc(O)cc1,-,-,83,-,-,-
COc1cccc(C(=O)Nc2ccc(-c3nc4ccccc4o3)c(O)c2)c1,-,-,-,-,-,16
COc1ccc(/C=C/C(=O)NC(=S)NNC(=O)c2cccnc2)cc1,-,-,-,-,-,16
COc1cccc(-c2sc3ccc(OC)cc3c2C#CCC(C)O)c1 (configuration not stated),113,-,-,-,.,-
O=c1c2ccccc2nc2n1CCc1c-2[nH]c2ccccc12,78,-,-,-,.,-
O=C1CCC/C(=N/Nc2ccc(Cl)cc2)C1,-,-,-,-,105.7,-
COc1c(S(=O)(=O)Nc2cccnc2)ccc(Cl)c1Cl,-,-,-,-,-,-
COc1ccc(CCNc2ncnc3c2oc2ccccc23)cc1OC,-,-,107,-,-,-
C=CCN1C(=O)c2ccc(C(=O)NCCc3ccc(OC)c(OC)c3)cc2C1=O,-,-,-,-,-,-
CC1Cc2ccccc2N1S(=O)(=O)c1cccc(C(=O)N2CC(=O)Nc3ccccc32)c1 (configuration not stated),-,-,-,-,-,-
OC(CNCCc1ccc(C(F)(F)F)cc1)COc1ccc2ccccc2c1 (configuration not stated),77,-,-,-,105,-
O=C(/C=C\c1ccco1)Nc1nc(-c2ccccc2)cs1,.,-,.,-,-,-
COc1ccc(-c2nc(-c3ccncc3)no2)cc1OC,-,-,-,-,102,-
COc1c(O)c(O)c2oc(-c3ccccc3)cc(=O)c2c1OC,-,-,.,-,-,-
COc1ccccc1C1C(C(=O)c2cc3ccccc3o2)=C(O)C(=O)N1c1cc(C)on1 (configuration not stated),-,-,-,-,-,19.9
Cc1cc(C)c(C)c(S(=O)(=O)ON2C(=O)c3ccccc3C2=O)c1C,.,-,.,-,101,-
CCCCn1c(NC(=O)c2ccccc2)nc2ccccc21,-,-,-,-,-,-
O=C(NCCc1ccccc1)c1ccccc1F,-,-,-,-,-,-
SMILES,CSC inhib,PP5 primary,Beta apoptosis,Mdm2 MdmX PPI,Calb FLC,PP1 inh
CCOC(=O)C1CCCN(C(=O)c2ccc3ncsc3c2)C1 (configuration not stated),-,.,-,-,.,.
COc1ccc(-c2sc3ccc(N4CCOCC4)cc3c2C#CC(C)(C)O)cc1,87,-,-,-,.,-
COc1ccc(C(=O)NNC(=S)NC(=O)c2cccnc2)cc1,-,-,-,-,-,-
COc1cc(/C=N/NC(N)=S)ccc1OC(=O)c1ccc(C)cc1,-,-,-,-,-,-
CCCCNc1c(-c2ccc(-c3ccc(C(C)=O)cc3)c(OC)c2)nc2cnccn12,-,-,-,-,-,16.8
O=C(CSc1nnc(CNC(=O)c2c(F)cccc2F)o1)NCc1ccco1,-,-,-,-,-,-
CNC(=O)NC(=O)C(C)OC(=O)c1c2c(nc3ccccc13)/C(=C/c1cccs1)CC2 (configuration not stated),94,-,-,-,-,-
CC1CCc2c(C(=O)Nc3ccc(N4CCOCC4)cc3)csc2C1 (configuration not stated),-,-,-,-,-,-
COc1cccc(C(=O)N2c3cc(C)ccc3OCC2C(C)(C)C)c1 (configuration not stated),-,-,-,-,-,-
Clc1ccc(-c2nnnn2-c2ccc(Cl)cc2)cc1,-,-,-,-,-,-
O=C(NC(Cc1ccccc1)C(=O)NCc1ccccn1)c1ccco1 (configuration not stated),.,-,-,-,103,-
Cc1c(/C=N\NC(=O)C2COc3ccccc3O2)c2ccccc2n1C (configuration not stated),-,-,-,.,-,-
N#C/C(=C(/O)CSc1ccccn1)c1nc2ccccc2s1,-,-,-,-,-,-
Nc1ncnc(Sc2ncccn2)c1[N+](=O)[O-],.,.,.,.,85,.
CCOc1ccc(C(=O)CCC(=O)N2CCN(c3ccc(O)cc3)CC2)cc1,81,.,-,-,.,.
CCOc1cc(N2CCOCC2)c(OCC)cc1NC(=O)CN1CCC(Cc2ccccc2)CC1,84,-,-,-,-,-
Cc1cc(/C=N/n2cnnc2)c(C)n1-c1ccc(OCc2ccccc2F)cc1,-,-,122,-,-,-
COc1ccc(OCCC(=O)Nc2nccs2)cc1,-,-,.,-,-,-
O=C(NNc1c(Cl)cc(Cl)cc1Cl)c1cccc([N+](=O)[O-])c1,-,-,113,-,-,-
Cc1nc2c(C(=O)NCCc3ccccc3Cl)c[nH]n2c(=O)c1Cl,-,-,-,-,-,17
CCCCCCCCC(=O)N/N=C/c1ccccn1,-,-,-,-,-,-
Cc1c(C(C)C)c(=O)n(-c2ccc(S(=O)(=O)NCc3ccccc3)cc2)n1C,-,-,105,-,-,-
O=C(CSc1nnc2c(n1)[nH]c1ccc(F)cc12)Nc1ccccc1F,-,-,-,-,.,-
Cc1cc(OCc2cccc(Cl)c2)c(C)cc1CN1CCOCC1,-,-,-,-,-,-
Cc1cc(NC(=O)c2ccc(C)s2)n(-c2nc3ccccc3[nH]2)n1,-,-,-,-,-,-
SMILES,CSC inhib,PP5 primary,Beta apoptosis,Mdm2 MdmX PPI,Calb FLC,PP1 inh
CCOc1ccc(/C=N/NC(=O)c2[nH]ncc2Br)c(O)c1,87,-,77,-,114,-
CN1CCN(C(=S)c2cn(Cc3cccc(F)c3)c3ccccc23)CC1,-,-,-,-,-,-
O=C(/C=C/c1cc[n+](CC(=O)c2ccc3cccc4c3c2CC4)cc1)c1ccc2cccc3c2c1CC3,-,12,-,-,-,46
CC(C)CC(=O)NC(c1ccccc1)c1c(O)ccc2ccccc12 (configuration not stated),-,-,-,-,-,-
CC(=O)Nc1ccc(-c2csc(N/N=C\c3ccncc3)n2)cc1,-,-,-,-,-,-
C=CCOc1ccc(/C=N/NC(=O)c2c(C)nc3ccc(Cl)cn23)cc1,-,-,-,-,-,-
CCC1CCCCN1S(=O)(=O)c1ccc(S(=O)(=O)N(Cc2ccccn2)CC2CCCO2)cc1 (configuration not stated),79.0,-,-,-,-,-
COc1ccccc1/C=C(/CC(=O)NCc1ccc(F)cc1)c1nc2ccccc2s1,-,-,-,-,-,16

# Screening results from PubChem.
